# Results: paper PMC5836133, “The intracellular immune receptor Rx1 regulates the DNA-binding activity of a Golden2-like transcription factor”
# Whole data set: some 16,000 sequences, median “e-score” near -0.044, cut for the highest 2% near 0.38. Shown is part of a subset that was picked to be rich in the highest values.
# Target: T1, GST-NbGlk1(82-244) (Nicotiana benthamiana)
# T1 chain: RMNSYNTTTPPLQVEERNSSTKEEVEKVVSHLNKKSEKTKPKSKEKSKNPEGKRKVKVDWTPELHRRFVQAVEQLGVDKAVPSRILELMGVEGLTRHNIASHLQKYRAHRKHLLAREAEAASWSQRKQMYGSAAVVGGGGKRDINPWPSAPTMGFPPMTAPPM
# Assay: protein-binding microarray; NbGlk1 is a Golden2-like transcription factor of Nicotiana benthamiana; high values mean tight binding
# Settings: protein: recombinant; tags: GST (pTH6838); dsDNA, one strand shown
row,Sequence,binding signal
1,CACAAATC,0.274 ± 0.0179 E-score
2,AGCAATCA,0.321 ± 0.00992 E-score
3,AATTCTAT,0.22 ± 0.114 E-score
4,AATCGGTA,0.257 ± 0.0795 E-score
5,ACAAGATC,0.2947 ± 0.00243 E-score
6,AGGATATG,0.301 ± 0.025 E-score
7,AGAATCGC,0.377 ± 0.00979 E-score
8,AATATACA,0.21 ± 0.00993 E-score
9,CAATCATA,0.255 ± 0.00353 E-score
10,ATATCACG,0.347 ± 0.0113 E-score
11,AAATCACG,0.381 ± 0.0177 E-score
12,ACAATCTC,0.373 ± 0.047 E-score
13,ATCCAAAA,0.261 ± 0.0307 E-score
14,AATCTATA,0.402 ± 0.0321 E-score
15,AAATCCGT,0.401 ± 0.0483 E-score
16,ACGATTCG,0.324 ± 0.025 E-score
17,AAAATCAG,0.381 ± 0.0189 E-score
18,ATATTCTA,0.25 ± 0.0067 E-score
19,AGATCTAG,0.349 ± 0.0106 E-score
20,ATTCGCTG,0.298 ± 0.0414 E-score
21,CACGAATC,0.332 ± 0.0173 E-score
22,AATCCTGG,0.3628 ± 0.00311 E-score
23,ATCGTCTA,0.208 ± 0.048 E-score
24,AAAAAATC,0.439 ± 0.0166 E-score
25,ATAGGATC,0.255 ± 0.0193 E-score

row,Sequence,binding signal
1,ATCCGCTA,0.353 ± 0.0323 E-score
2,ATAAGATC,0.33 ± 0.000581 E-score
3,AGAAGATA,0.26 ± 0.0155 E-score
4,AATCAAGA,0.308 ± 0.0329 E-score
5,AAGATTTC,0.477 ± 0.00488 E-score
6,CAAGAATC,0.3851 ± 0.0038 E-score
7,ATATTACA,0.281 ± 0.0562 E-score
8,AATCTACC,0.404 ± 0.00847 E-score
9,AGATTGCC,0.4477 ± 0.0014 E-score
10,AAGATATG,0.352 ± 0.0302 E-score
11,AGCGCAAT,0.303 ± 0.0261 E-score
12,AATCTAGC,0.404 ± 0.00637 E-score
13,AAATGGAT,0.235 ± 0.0673 E-score
14,AATATCCA,0.396 ± 0.0292 E-score
15,AAGATACT,0.2834 ± 0.00149 E-score
16,ATTACATA,0.267 ± 0.0926 E-score
17,AAATCGAG,0.288 ± 0.0697 E-score
18,ATCCCAAG,0.206 ± 0.0761 E-score
19,AATCTGTG,0.411 ± 0.0099 E-score
20,ATATCGCA,0.355 ± 0.0163 E-score
21,AATAGAGA,0.257 ± 0.00976 E-score
22,ATATCCAG,0.3945 ± 0.00384 E-score
23,AAGAATAT,0.331 ± 0.00702 E-score
24,AAAAATCA,0.336 ± 0.0224 E-score
25,ATTTCGGG,0.27 ± 0.0618 E-score

row,Sequence,binding signal
1,AAATCGCG,0.4246 ± 0.00159 E-score
2,ACCTAGAT,0.291 ± 0.0209 E-score
3,AATCACAG,0.3111 ± 0.000659 E-score
4,AATCGCAT,0.274 ± 0.0414 E-score
5,ATATAAAT,0.276 ± 0.0236 E-score
6,ATTTCAGA,0.265 ± 0.0287 E-score
7,AATCTTTG,0.378 ± 0.0158 E-score
8,AATAATCT,0.276 ± 0.0304 E-score
9,AATCATCT,0.205 ± 0.0194 E-score
10,AATTTAAA,0.226 ± 0.0725 E-score
11,ATCGTAAA,0.239 ± 0.0266 E-score
12,ATCTTTAG,0.26 ± 0.0391 E-score
13,ATCTCTCA,0.295 ± 0.0129 E-score
14,ATCTCCAT,0.335 ± 0.0406 E-score
15,ATATGCAC,0.266 ± 0.0704 E-score
16,ATATTGCG,0.328 ± 0.0285 E-score
17,ATTTCGGC,0.283 ± 0.0422 E-score
18,ATCTGTTG,0.301 ± 0.07 E-score
19,ATTATTCC,0.252 ± 0.0429 E-score
20,ATATCGTG,0.348 ± 0.0162 E-score
21,ATTTTACG,0.213 ± 0.082 E-score
22,AATCACGG,0.256 ± 0.0042 E-score
23,ACAATCCA,0.3331 ± 0.000895 E-score
24,AATCCGCC,0.372 ± 0.0634 E-score
25,AAAGATTA,0.318 ± 0.0346 E-score

row,Sequence,binding signal
1,AATACGAA,0.205 ± 0.0658 E-score
2,CAGATCGC,0.417 ± 0.00441 E-score
3,AAAATAAT,0.205 ± 0.0493 E-score
4,CAGAATTC,0.234 ± 0.013 E-score
5,ATCCTACA,0.298 ± 0.0179 E-score
6,ATTTCGCA,0.279 ± 0.0966 E-score
7,CAGATCCG,0.266 ± 0.0152 E-score
8,ATCGTGTA,0.262 ± 0.115 E-score
9,AAGGATTA,0.278 ± 0.0334 E-score
10,AGGGGAAT,0.32 ± 0.0496 E-score
11,ATTACCAC,0.255 ± 0.0899 E-score
12,ACGTGGAT,0.283 ± 0.0431 E-score
13,AATCAGGG,0.313 ± 0.0785 E-score
14,AGCAAATC,0.4187 ± 0.000896 E-score
15,ATTTCACC,0.214 ± 0.151 E-score
16,AAATCTGG,0.466 ± 0.00695 E-score
17,ATTCTTAA,0.276 ± 0.0327 E-score
18,ATGATTAC,0.302 ± 0.0176 E-score
19,ATTTTCCC,0.304 ± 0.0203 E-score
20,AGATACCT,0.216 ± 0.0648 E-score
21,AGGAAAAT,0.226 ± 0.0215 E-score
22,ATTCTCCA,0.31 ± 0.0567 E-score
23,CACGATTA,0.202 ± 0.0336 E-score
24,ATTCTAGA,0.2 ± 0.0443 E-score
25,ATCGCAGA,0.23 ± 0.0112 E-score

row,Sequence,binding signal
1,AGGGAGAT,0.281 ± 0.00745 E-score
2,ATATCAGA,0.343 ± 0.0575 E-score
3,AAAGGATT,0.372 ± 0.061 E-score
4,ATCTCGAC,0.34 ± 0.0977 E-score
5,ATCTCTGG,0.205 ± 0.0181 E-score
6,ATTCTGTG,0.25 ± 0.0953 E-score
7,AGTATTTG,0.208 ± 0.054 E-score
8,ACCAAGAT,0.289 ± 0.0649 E-score
9,ATTTCGTC,0.303 ± 0.0104 E-score
10,AATCCCGC,0.335 ± 0.0716 E-score
11,ATATGAAG,0.207 ± 0.0492 E-score
12,AGAGATTG,0.325 ± 0.048 E-score
13,AGATCTGG,0.364 ± 0.0182 E-score
14,AATATTCC,0.341 ± 0.0191 E-score
15,ACGCGTAT,0.211 ± 0.0436 E-score
16,AATAGATA,0.245 ± 0.0719 E-score
17,ATTTCATG,0.332 ± 0.0188 E-score
18,ATCTTATC,0.288 ± 0.0568 E-score
19,AAGATTCA,0.205 ± 0.0308 E-score
20,ATCTGCGC,0.317 ± 0.0626 E-score
21,AGATCCTG,0.369 ± 0.0433 E-score
22,ATATACGA,0.236 ± 0.0113 E-score
23,AGCGATTC,0.253 ± 0.0595 E-score
24,CAAATCTC,0.426 ± 0.0426 E-score
25,AGATTTCG,0.4861 ± 0.00274 E-score

row,Sequence,binding signal
1,AAAAGAAT,0.267 ± 0.0274 E-score
2,AAGATCAT,0.214 ± 0.0212 E-score
3,ACGATATC,0.444 ± 0.0119 E-score
4,ATTTTCGG,0.237 ± 0.0617 E-score
5,AAAATTCG,0.282 ± 0.0182 E-score
6,ATTCTCTG,0.358 ± 0.0226 E-score
7,ATCTCTTA,0.337 ± 0.015 E-score
8,ATCTTTTC,0.289 ± 0.0307 E-score
9,ATCGGATC,0.275 ± 0.0422 E-score
10,ATAGATTC,0.437 ± 0.0195 E-score
11,ATCTCGCC,0.314 ± 0.0254 E-score
12,ATTTTCAG,0.282 ± 0.0614 E-score
13,ATTGCCCC,0.205 ± 0.0299 E-score
14,ATCTTAAC,0.317 ± 0.00626 E-score
15,CAGATTAC,0.47655 ± 0.000118 E-score
16,AATCGAGA,0.293 ± 0.0295 E-score
17,ATTCTTCC,0.221 ± 0.0993 E-score
18,AATCATAC,0.263 ± 0.039 E-score
19,AAGATCCA,0.24 ± 0.0941 E-score
20,ATATCTTA,0.408 ± 0.0113 E-score
21,ACAAAATC,0.4578 ± 0.00327 E-score
22,AAGAAATC,0.443 ± 0.00563 E-score
23,CAATCTCG,0.404 ± 0.00662 E-score
24,AATCTCAG,0.428 ± 0.00714 E-score
25,AAGATTAC,0.454 ± 0.0269 E-score

row,Sequence,binding signal
1,AATATTAC,0.235 ± 0.084 E-score
2,ATTTAAAG,0.222 ± 0.0214 E-score
3,AGATCGCT,0.346 ± 0.00634 E-score
4,AATATACG,0.253 ± 0.0484 E-score
5,AGATCACG,0.26 ± 0.003 E-score
6,AATCTTTC,0.387 ± 0.0286 E-score
7,AAGATCCG,0.332 ± 0.0135 E-score
8,AAATTCTG,0.235 ± 0.065 E-score
9,AATCCTGA,0.399 ± 0.0138 E-score
10,AGGATTAC,0.449 ± 0.00837 E-score
11,ATCTCCCC,0.301 ± 0.0229 E-score
12,AAAAATCG,0.389 ± 0.0127 E-score
13,AGGAATCA,0.32 ± 0.0361 E-score
14,ATCTGAAT,0.319 ± 0.0412 E-score
15,ATGCAATC,0.4516 ± 0.0024 E-score
16,ATGTGATA,0.231 ± 0.0239 E-score
17,ATATTAGA,0.212 ± 0.0145 E-score
18,AGATTGTG,0.421 ± 0.0279 E-score
19,ATGGGAAT,0.296 ± 0.0441 E-score
20,AGTGCGAT,0.313 ± 0.00866 E-score
21,AGGGATTC,0.359 ± 0.0107 E-score
22,AGCGATCG,0.204 ± 0.00262 E-score
